Where “and” joins values, the source holds several entries; their conditions need not be identical. Equal values may be shown once. About 2,000 (36%) of roughly 5,500 compounds were called active. Inconclusive results (about 18%) are left out. This is one part of the list. Values without a mark were called inactive. Rule as the data show it: active = normalized growth mostly below about 0.91 (no sharp cut-off); inconclusive = no clear call, values can overlap the other calls; inactive = mostly above about 0.92.
Test: chemical genetic growth profiling, strain panel (AID 1159580);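 also: tested at 20 µM; growth read once vehicle control cultures reached saturation at 30 °C; 1 = growth at the plate median or of vehicle wells; lower values mean less growth of the strain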
Conditions: growth OD

Cc1c(OCC(F)(F)F)ccnc1CS(=O)c1nc2ccccc2[nH]1 (stereo not given)
normalized growth (S. cerevisiae deletion strains, locus YJR075W, strain HOC1, stronger effect = lower value): 0.948 and 0.981
normalized growth (S. cerevisiae deletion strains, locus YKL009W, strain mrt4, stronger effect = lower value): 0.991
normalized growth (S. cerevisiae deletion strains, locus YKL068W, stronger effect = lower value): 0.997
normalized growth (S. cerevisiae deletion strains, locus YKL085W, strain MDH1 (second series), stronger effect = lower value): 0.939
normalized growth (S. cerevisiae deletion strains, locus YKL085W, strain MDH1, stronger effect = lower value): 0.939
normalized growth (S. cerevisiae deletion strains, locus YKL160W, strain elf1, stronger effect = lower value): 1.01
normalized growth (S. cerevisiae deletion strains, locus YKL190W, strain CNB1, stronger effect = lower value): 0.987
normalized growth (S. cerevisiae deletion strains, locus YKR001C, strain vps1, stronger effect = lower value): 0.914
normalized growth (S. cerevisiae deletion strains, locus YKR026C, strain gcn3, stronger effect = lower value): 1
normalized growth (S. cerevisiae deletion strains, locus YKR091W, strain srl3, stronger effect = lower value): 1.01
normalized growth (S. cerevisiae deletion strains, locus YLL001W, strain dnm1, stronger effect = lower value): 1.01
normalized growth (S. cerevisiae deletion strains, locus YLL026W, stronger effect = lower value): 1.02
normalized growth (S. cerevisiae deletion strains, locus YLL041C, strain sdh2, stronger effect = lower value): 1.01
normalized growth (S. cerevisiae deletion strains, locus YLR027C, strain aat2, stronger effect = lower value): 1.01
normalized growth (S. cerevisiae deletion strains, locus YLR039C, strain RIC1, stronger effect = lower value): 0.985
normalized growth (S. cerevisiae deletion strains, locus YLR058C, strain SHM2, stronger effect = lower value): 0.966
normalized growth (S. cerevisiae deletion strains, locus YLR102C, strain apc9, stronger effect = lower value): 1
normalized growth (S. cerevisiae deletion strains, locus YLR113W, strain HOG1, stronger effect = lower value): 0.581 (active)
normalized growth (S. cerevisiae deletion strains, locus YLR221C, strain rsa3, stronger effect = lower value): 1
normalized growth (S. cerevisiae deletion strains, locus YLR258W, strain gsy2, stronger effect = lower value): 1.02
normalized growth (S. cerevisiae deletion strains, locus YLR262C, strain YPT6 (second series), stronger effect = lower value): 1.05
normalized growth (S. cerevisiae deletion strains, locus YLR262C, strain YPT6, stronger effect = lower value): 0.998
normalized growth (S. cerevisiae deletion strains, locus YLR268W, strain sec22, stronger effect = lower value): 0.826 (active)
normalized growth (S. cerevisiae deletion strains, locus YLR320W, strain mms22, stronger effect = lower value): 1.01
normalized growth (S. cerevisiae deletion strains, locus YLR330W, strain CHS5, stronger effect = lower value): 0.987
normalized growth (S. cerevisiae deletion strains, locus YLR342W, strain FKS1 (second series), stronger effect = lower value): 0.926
normalized growth (S. cerevisiae deletion strains, locus YLR342W, strain FKS1, stronger effect = lower value): 1.04
normalized growth (S. cerevisiae deletion strains, locus YLR357W, strain rsc2, stronger effect = lower value): 1.01
normalized growth (S. cerevisiae deletion strains, locus YLR370C, strain arc18, stronger effect = lower value): 1.02
normalized growth (S. cerevisiae deletion strains, locus YLR371W, strain rom2, stronger effect = lower value): 0.989
normalized growth (S. cerevisiae deletion strains, locus YLR384C, strain iki3, stronger effect = lower value): 1.02
normalized growth (S. cerevisiae deletion strains, locus YLR418C, strain cdc73, stronger effect = lower value): 0.828 (active)
normalized growth (S. cerevisiae deletion strains, locus YML016C, strain PPZ1, stronger effect = lower value): 0.979
normalized growth (S. cerevisiae deletion strains, locus YML032C, strain rad52, stronger effect = lower value): 0.93
normalized growth (S. cerevisiae deletion strains, locus YML120C, strain ndi1, stronger effect = lower value): 1.02
normalized growth (S. cerevisiae deletion strains, locus YML124C, strain tub3, stronger effect = lower value): 0.997
normalized growth (S. cerevisiae deletion strains, locus YMR058W, strain fet3, stronger effect = lower value): 1.01
normalized growth (S. cerevisiae deletion strains, locus YMR078C, strain ctf18, stronger effect = lower value): 0.989
normalized growth (S. cerevisiae deletion strains, locus YMR125W, strain sto1, stronger effect = lower value): 1.02
normalized growth (S. cerevisiae deletion strains, locus YMR129W, stronger effect = lower value): 1.02
normalized growth (S. cerevisiae deletion strains, locus YMR205C, strain PFK2, stronger effect = lower value): 1.04
normalized growth (S. cerevisiae deletion strains, locus YMR223W, strain ubp8, stronger effect = lower value): 0.981
normalized growth (S. cerevisiae deletion strains, locus YMR231W, strain pep5, stronger effect = lower value): 1.02
normalized growth (S. cerevisiae deletion strains, locus YMR263W, strain SAP30, stronger effect = lower value): 0.97 and 0.99
normalized growth (S. cerevisiae deletion strains, locus YMR307W, strain GAS1, stronger effect = lower value): 0.907
normalized growth (S. cerevisiae deletion strains, locus YNL067W, strain RPL9B, stronger effect = lower value): 0.958
normalized growth (S. cerevisiae deletion strains, locus YNL071W, strain lat1, stronger effect = lower value): 1.01
normalized growth (S. cerevisiae deletion strains, locus YNL128W, strain TEP1, stronger effect = lower value): 0.974
normalized growth (S. cerevisiae deletion strains, locus YNL153C, strain GIM3, stronger effect = lower value): 0.956
normalized growth (S. cerevisiae deletion strains, locus YNL175C, strain NOP13, stronger effect = lower value): 0.996
normalized growth (S. cerevisiae deletion strains, locus YNL183C, strain NPR1, stronger effect = lower value): 0.789 (active)
normalized growth (S. cerevisiae deletion strains, locus YNL197C, strain WHI3, stronger effect = lower value): 0.998
normalized growth (S. cerevisiae deletion strains, locus YNL209W, strain ssb2, stronger effect = lower value): 1.01
normalized growth (S. cerevisiae deletion strains, locus YNL224C, strain SQS1, stronger effect = lower value): 0.993
normalized growth (S. cerevisiae deletion strains, locus YNL233W, strain BNI4, stronger effect = lower value): 0.941
normalized growth (S. cerevisiae deletion strains, locus YNL248C, strain rpa49, stronger effect = lower value): 1.02
normalized growth (S. cerevisiae deletion strains, locus YNL250W, strain rad50, stronger effect = lower value): 0.902
normalized growth (S. cerevisiae deletion strains, locus YNL271C, strain bni1, stronger effect = lower value): 0.913 (active)
normalized growth (S. cerevisiae deletion strains, locus YNL298W, strain CLA4, stronger effect = lower value): 0.834 (active)
normalized growth (S. cerevisiae deletion strains, locus YNL307C, strain MCK1, stronger effect = lower value): 0.872 (active)
normalized growth (S. cerevisiae deletion strains, locus YNL322C, strain KRE1 (second series), stronger effect = lower value): 1.02
normalized growth (S. cerevisiae deletion strains, locus YNL322C, strain KRE1, stronger effect = lower value): 0.998
normalized growth (S. cerevisiae deletion strains, locus YNR049C, strain mso1, stronger effect = lower value): 1.01
normalized growth (S. cerevisiae deletion strains, locus YNR052C, strain pop2, stronger effect = lower value): 0.98
normalized growth (S. cerevisiae deletion strains, locus YOL006C, strain TOP1, stronger effect = lower value): 0.989
normalized growth (S. cerevisiae deletion strains, locus YOL012C, strain htz1): 0.898
normalized growth (S. cerevisiae deletion strains, locus YOL147C, strain pex11, stronger effect = lower value): 0.965
normalized growth (S. cerevisiae deletion strains, locus YOR001W, strain rrp6, stronger effect = lower value): 1.02
normalized growth (S. cerevisiae deletion strains, locus YOR061W, strain CKA2, stronger effect = lower value): 0.992
normalized growth (S. cerevisiae deletion strains, locus YOR069W, strain VPS5, stronger effect = lower value): 0.989
normalized growth (S. cerevisiae deletion strains, locus YOR070C, strain gyp1, stronger effect = lower value): 1.02
normalized growth (S. cerevisiae deletion strains, locus YOR080W, strain dia2, stronger effect = lower value): 1.01
normalized growth (S. cerevisiae deletion strains, locus YOR083W, strain WHI5 (second series), stronger effect = lower value): 0.966
normalized growth (S. cerevisiae deletion strains, locus YOR083W, strain WHI5, stronger effect = lower value): 1.01
normalized growth (S. cerevisiae deletion strains, locus YOR106W, strain vam3, stronger effect = lower value): 0.991
normalized growth (S. cerevisiae deletion strains, locus YOR136W, strain idh2, stronger effect = lower value): 0.979
normalized growth (S. cerevisiae deletion strains, locus YOR144C, strain elg1, stronger effect = lower value): 0.977
normalized growth (S. cerevisiae deletion strains, locus YOR184W, strain ser1, stronger effect = lower value): 0.881
normalized growth (S. cerevisiae deletion strains, locus YOR231W, strain MKK1, stronger effect = lower value): 0.91
normalized growth (S. cerevisiae deletion strains, locus YOR265W, strain rbl2, stronger effect = lower value): 1.02
normalized growth (S. cerevisiae deletion strains, locus YOR270C, strain vph1, stronger effect = lower value): 1.06
normalized growth (S. cerevisiae deletion strains, locus YOR290C, strain snf2, stronger effect = lower value): 1.01
normalized growth (S. cerevisiae deletion strains, locus YOR316C, strain cot1, stronger effect = lower value): 0.988
normalized growth (S. cerevisiae deletion strains, locus YPL051W, strain arl3, stronger effect = lower value): 0.993
normalized growth (S. cerevisiae deletion strains, locus YPL055C, strain LGE1, stronger effect = lower value): 0.955 and 0.953
normalized growth (S. cerevisiae deletion strains, locus YPL078C, strain atp4, stronger effect = lower value): 1.02
normalized growth (S. cerevisiae deletion strains, locus YPL106C, strain sse1, stronger effect = lower value): 1.01
normalized growth (S. cerevisiae deletion strains, locus YPL240C, strain hsp82, stronger effect = lower value): 1.02
normalized growth (S. cerevisiae deletion strains, locus YPL241C, strain CIN2, stronger effect = lower value): 1
normalized growth (S. cerevisiae deletion strains, locus YPR119W, strain clb2, stronger effect = lower value): 0.996
normalized growth (S. cerevisiae deletion strains, locus YPR141C, strain kar3, stronger effect = lower value): 1.01
normalized growth (S. cerevisiae deletion strains, locus YPR163C, strain tif3, stronger effect = lower value): 0.976
normalized growth (S. cerevisiae deletion strains, locus YPR167C, strain met16, stronger effect = lower value): 0.988
normalized growth (S. cerevisiae deletion strains, strain wtn01, stronger effect = lower value): 0.95
normalized growth (S. cerevisiae strains, strain wild type, stronger effect = lower value): 0.972
